Assay results as given in PubChem BioAssay (NCI).
Several values for one entry are separate records, joined by “and”; a condition that tells them apart may be missing. Equal entries are not always repeated. Compounds without any hit were thinned out: in the full panel of roughly 83,000, 20% have a hit.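 Plates (96-well) were seeded with cells, treated with compound at one concentration, and incubated for 48 hours before percent growth was determined.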 Activity calls are given as the source filed them. The calls were made as follows: active = growth percent below 10; inactive = the rest.

Columns and labels:
Assay in all cases: NCI-60 one-dose screen, 48 h (100 = growth as untreated, 0 = no growth, -100 = all killed)
Settings in all cases: 10 µM unless noted
NCI/ADR-RES ovarian = test system: NCI/ADR-RES ovarian
T-47D breast = test system: T-47D breast
BT-549 breast = test system: BT-549 breast
MDA-MB-435 melanoma = test system: MDA-MB-435 melanoma
SW-620 colon = test system: SW-620 colon
MCF7 breast = test system: MCF7 breast
HCT-116 colon = test system: HCT-116 colon
HCC-2998 colon = test system: HCC-2998 colon
KM12 colon = test system: KM12 colon

Measured: growth

CCCCCCCCCCCCCCCC[N+](C)(C)Cc1ccccc1
inactive: NCI/ADR-RES ovarian 82.4% and 83.6%
active: T-47D breast 7% and -12% | BT-549 breast -0.798% and -75.1% | MDA-MB-435 melanoma -58.7% and -87.5% | SW-620 colon -6.91% and -62.2% | MCF7 breast 2.3% and -42.3% | HCT-116 colon -53% and -100% | HCC-2998 colon -56.7% and -49.7% | KM12 colon -81% and -85.4%

O=[N+]([O-])c1cc(Cl)c(Cl)c([N+](=O)[O-])c1Cl
active: T-47D breast 0.463% | SW-620 colon -61.9% | HCT-116 colon -77.1%
inactive: NCI/ADR-RES ovarian 80% | BT-549 breast 96.8% | MDA-MB-435 melanoma 89.3% | MCF7 breast 20.1% | HCC-2998 colon 109% | KM12 colon 26%

CCCCCCCCCCCCCCCC[n+]1ccccc1
inactive: NCI/ADR-RES ovarian 41.7% and 69.3%
active: T-47D breast 3.84% and -0.991% | BT-549 breast -50.8% and -73.3% | MDA-MB-435 melanoma -82.2% and -80.6% | SW-620 colon -84.8% and -29.2% | MCF7 breast -21.9% and -2.32% | HCT-116 colon -65% and -95.5% | HCC-2998 colon -80.8% and -60.6% | KM12 colon -96.2% and -81.6%

Oc1cc(Cl)ccc1Oc1ccc(Cl)cc1Cl
inactive: T-47D breast 17.9% | MDA-MB-435 melanoma 15.1% | SW-620 colon 21% | MCF7 breast 19.3% | HCC-2998 colon 105% | KM12 colon 21.9%
active: NCI/ADR-RES ovarian 7.74% | BT-549 breast 8.8% | HCT-116 colon 6.58%

Cc1nnc([S-])o1.[Au+].c1ccc([PH+](c2ccccc2)c2ccccc2)cc1
active: SW-620 colon -11.8%
inactive: NCI/ADR-RES ovarian 99.6% | T-47D breast 29.6% | BT-549 breast 34.1% | MDA-MB-435 melanoma 43.9% | MCF7 breast 10.3% | HCT-116 colon 21.6% | HCC-2998 colon 80.2% | KM12 colon 74.2%

CC[PH+](CC)CC.O=COC1OC([S-])C(OC=O)C(OC=O)C1OC=O.[Au+] (stereo not drawn)
inactive: NCI/ADR-RES ovarian 18.7%
active: T-47D breast -82.7% | BT-549 breast -80.8% | MDA-MB-435 melanoma -72.2% | SW-620 colon -76.3% | MCF7 breast -69.2% | HCT-116 colon -50.3% | HCC-2998 colon -90% | KM12 colon -78.9%

C[C@]12CCc3sc(Nc4ccc(F)cc4)nc3C1=CC[C@@H]1[C@@H]2CC[C@]2(C)C(=O)CC[C@@H]12
inactive: NCI/ADR-RES ovarian 80.3% | T-47D breast 80% | BT-549 breast 43.8% | MDA-MB-435 melanoma 57% | SW-620 colon 35.4% | MCF7 breast 20% | HCT-116 colon 17.7% | HCC-2998 colon 95.1% | KM12 colon 72.2%

O=C1C=C(N2CC2)c2ccccc2C1=O
active: MDA-MB-435 melanoma -78.8%
inactive: NCI/ADR-RES ovarian 62.7% | T-47D breast 75.5% | BT-549 breast 71.5% | SW-620 colon 68.4% | MCF7 breast 41.5% | HCT-116 colon 63.4% | HCC-2998 colon 94% | KM12 colon 81.9%

COc1ccc(O)c2c(=O)c3c(OC)cc4c(c3oc12)[C@@H]1C=CO[C@@H]1O4
active: T-47D breast 5.73% | MCF7 breast -0.498% | HCC-2998 colon -51.7%
inactive: NCI/ADR-RES ovarian 41.6% | BT-549 breast 17.8% | MDA-MB-435 melanoma 37.3% | SW-620 colon 64.6% | HCT-116 colon 52.2% | KM12 colon 12.5%

C/C(=C\c1ccn(-c2ccc(N)cc2F)n1)[C@@H]1C[C@@H]2O[C@]2(C)CCC[C@H](C)[C@H](O)[C@@H](C)C(=O)C(C)(C)[C@@H](O)CC(=O)O1
inactive: T-47D breast 35.5% | BT-549 breast 19.7% | SW-620 colon 35.1% | MCF7 breast 16.7% | HCT-116 colon 12.2% | KM12 colon 10.2%
active: NCI/ADR-RES ovarian -11.9% | MDA-MB-435 melanoma -30% | HCC-2998 colon -15%

Nc1ccc(S(=O)(=O)F)cc1
inactive: NCI/ADR-RES ovarian 107% | T-47D breast 96.4% | BT-549 breast 104% | MDA-MB-435 melanoma 102% | SW-620 colon 105% | MCF7 breast 106% | HCT-116 colon 100% | HCC-2998 colon 103% | KM12 colon 100%

c1ccc2c(c1)O[As](O[As]1Oc3ccccc3O1)O2
inactive: NCI/ADR-RES ovarian 50.1% | T-47D breast 14.3% | BT-549 breast 17.6% | MDA-MB-435 melanoma 41.2% | SW-620 colon 25.5% | MCF7 breast 12.7% | HCT-116 colon 43.1% | HCC-2998 colon 65.8% | KM12 colon 69.8%

C[C@]12CCc3sc(Nc4ccc(O)cc4)nc3C1=CC[C@@H]1[C@@H]2CC[C@]2(C)C(=O)CC[C@@H]12
active: SW-620 colon -32.2% | MCF7 breast 3.11% | HCT-116 colon -72.4%
inactive: NCI/ADR-RES ovarian 68.6% | T-47D breast 10.6% | BT-549 breast 45.6% | MDA-MB-435 melanoma 35.3% | HCC-2998 colon 97.7% | KM12 colon 46.7%

O=C(O)C(F)F
inactive: NCI/ADR-RES ovarian 113% | T-47D breast 96.6% | BT-549 breast 117% | MDA-MB-435 melanoma 102% | SW-620 colon 90.4% | MCF7 breast 97.1% | HCT-116 colon 107% | HCC-2998 colon 123% | KM12 colon 103%

Cc1c(C)c(N)c(C)c(C)c1N
inactive: NCI/ADR-RES ovarian 96.1% | T-47D breast 92.6% | BT-549 breast 104% | MDA-MB-435 melanoma 107% | SW-620 colon 51.8% | MCF7 breast 46.5% | HCT-116 colon 59.3% | HCC-2998 colon 106% | KM12 colon 98.4%

CN1CCN(c2ccc(Cl)cc2)CC1
inactive: NCI/ADR-RES ovarian 70.1% | T-47D breast 90% | BT-549 breast 83.2% | MDA-MB-435 melanoma 97.8% | SW-620 colon 46.5% | MCF7 breast 62.6% | HCT-116 colon 31.4% | HCC-2998 colon 105% | KM12 colon 100%

O=Cc1cn(Cc2ccccc2)c2ccccc12
inactive: NCI/ADR-RES ovarian 82.1% | T-47D breast 41.4% | BT-549 breast 95.1% | MDA-MB-435 melanoma 125% | SW-620 colon 92.4% | MCF7 breast 84.8% | HCT-116 colon 68.4% | HCC-2998 colon 33.5% | KM12 colon 101%

CCCCn1c(=O)c(C(=O)NCc2ccccc2Cl)c(O)c2ccccc21
inactive: NCI/ADR-RES ovarian 56.2% | T-47D breast 85.6% | BT-549 breast 47.9% | MDA-MB-435 melanoma 98.5% | SW-620 colon 78.8% | MCF7 breast 64.4% | HCT-116 colon 21.4% | HCC-2998 colon 93.4% | KM12 colon 83.8%

CCOP(=O)(NC)OCC
inactive: NCI/ADR-RES ovarian 102% | T-47D breast 102% | BT-549 breast 112% | MDA-MB-435 melanoma 132% | SW-620 colon 108% | MCF7 breast 101% | HCT-116 colon 92.1% | HCC-2998 colon 112% | KM12 colon 106%

Cc1cc(C(C)(C)C)ccc1O
inactive: NCI/ADR-RES ovarian 98.3% | T-47D breast 103% | BT-549 breast 109% | MDA-MB-435 melanoma 111% | SW-620 colon 108% | MCF7 breast 101% | HCT-116 colon 95.6% | HCC-2998 colon 106% | KM12 colon 103%

CC[C@H](C)[C@H](NC(=O)c1ncccn1)C(=O)N(C)[C@H](C[C@@H](OC(C)=O)c1nc(C(=O)N[C@@H](Cc2ccccc2)C[C@H](C)C(=O)OC)cs1)C(C)C
active: BT-549 breast 5.49% | MDA-MB-435 melanoma -24.6% | HCT-116 colon 2.48%
inactive: NCI/ADR-RES ovarian 70.6% | T-47D breast 52.6% | SW-620 colon 25.8% | MCF7 breast 18.9% | HCC-2998 colon 60.9% | KM12 colon 16.1%

CC[C@H](C)[C@H](NC(=O)CN(C)C)C(=O)N(C)[C@H](C[C@@H](OC(C)=O)c1nc(C(=O)NC23C4C5C2C2C3C4C52C(=O)OC)cs1)C(C)C (stereo partly drawn)
active: BT-549 breast 4.22% | MDA-MB-435 melanoma -59.9% | HCT-116 colon -2.36%
inactive: NCI/ADR-RES ovarian 63.7% | T-47D breast 62.9% | SW-620 colon 25.9% | MCF7 breast 21.6% | HCC-2998 colon 18.5% | KM12 colon 13.2%

CC1OC(=O)C(C(C)C)NC(=O)C(C(C)C)OC(=O)C(C(C)C)NC(=O)C(C)OC(=O)C(C(C)C)NC(=O)C(C(C)C)OC(=O)C(C(C)C)NC(=O)C(C)OC(=O)C(C(C)C)NC(=O)C(C(C)C)OC(=O)C(C(C)C)NC1=O (stereo not drawn)
active: NCI/ADR-RES ovarian 0.571% | T-47D breast -15.2% | BT-549 breast -42.5% | MDA-MB-435 melanoma 3.94% | SW-620 colon 3.61% | MCF7 breast -31.7% | HCT-116 colon -69% | HCC-2998 colon -16.5% | KM12 colon 0.9%

NC1CN2CCC1CC2 (stereo not drawn)
inactive: NCI/ADR-RES ovarian 101% | T-47D breast 91% | BT-549 breast 95% | MDA-MB-435 melanoma 104% | SW-620 colon 99.7% | MCF7 breast 90.5% | HCT-116 colon 109% | HCC-2998 colon 114% | KM12 colon 115%

CC12CCC3C4CCC(=O)C=C4CCC3C1CC1CC(=O)OC12 (stereo not drawn)
inactive: NCI/ADR-RES ovarian 101% | T-47D breast 101% | BT-549 breast 107% | MDA-MB-435 melanoma 112% | SW-620 colon 102% | MCF7 breast 98.7% | HCT-116 colon 97.1% | HCC-2998 colon 110% | KM12 colon 96%

CC[C@H](C)[C@H](NC(=O)C12CC(NC)(C1)C2)C(=O)N(C)[C@H](C[C@@H](OC(C)=O)c1nc(C(=O)N[C@@H](Cc2ccccc2)C[C@H](C)C(=O)OC)cs1)C(C)C
active: BT-549 breast -22.4% | MDA-MB-435 melanoma -17.5% | HCT-116 colon 1.15% | HCC-2998 colon 8.1% | KM12 colon 6.78%
inactive: NCI/ADR-RES ovarian 68.9% | T-47D breast 51.9% | SW-620 colon 39.5% | MCF7 breast 15%

O=C1CCCCC1CN1CCCCC1 (stereo not drawn)
inactive: NCI/ADR-RES ovarian 101% | T-47D breast 83.2% | BT-549 breast 117% | MDA-MB-435 melanoma 109% | SW-620 colon 101% | MCF7 breast 90.9% | HCT-116 colon 101% | HCC-2998 colon 97.8% | KM12 colon 98.1%
